# Assay outcomes from PubChem.
# This is a sample that favours compounds with a hit; in the whole collection about 19% have one here.
# IL-1B inflam inh = qHTS for Inhibitors of Inflammasome Signaling: IL-1-beta AlphaLISA Primary Screen; THP-1 LPS/ATP IL-1B secretion, AlphaLISA, 16 h; stronger effect = lower value; activity change, % at 57.5 µM; hit rate 4.7% among 360,000; in the data active = activity change below about -50%; inconclusive = mostly about -30% to -49%
#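 Secreted IL-1B measured by AlphaLISA bead assay after 16 h compound exposure of THP-1 cells; compounds (final up to 57.5 uM) added 1 h before LPS (250 ng/mL) and ATP (1.25 mM) stimulation; lower signal means less secretion.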
# TDP1 cell noCPT = qHTS for Inhibitors of human tyrosyl-DNA phosphodiesterase 1 (TDP1): qHTS in cells in absence of CPT | Potency, µM (doses to about 46.2 µM), actives largely listed as inhibitors | hit rate 15% among 420,000 | AID 686978, 2013 | DT40 Tdp1-/- hTDP1 cells, no CPT, ATP luminescence, 48 h; note: nearly all actives have a fitted effect of over 55% in size
#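 Chicken DT40 Tdp1-/- cells complemented with human TDP1, screened without camptothecin (DMSO vehicle only), 400 cells/well. Compounds pin-transferred, cells incubated at 37 °C for at least 48 hr. Growth read as ATP-dependent luminescence (CellTiter-Glo, 30 min at RT).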
# HT1080NT lethal = qHTS for induction of synthetic lethality in tumor cells producing 2HG: qHTS for the HT-1080-NT fibrosarcoma cell line; HT-1080-NT fibrosarcoma viability, CellTiter-Glo ATP luminescence, 48 h; Potency, µM (highest dose often 46.1 µM), usual class: cytotoxic; hit rate 1.6% among 360,000; AID 686970, 2013;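 note: NT is the 2HG producing partner of a matched IDH1 knockdown line; nearly all actives have a fitted effect of over 55% in size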
#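 Viability of the 2HG-overproducing fibrosarcoma line after 48 hours of compound exposure at 37 degrees C was determined by luminescence with CellTiter-Glo, and concentration-effect curves were then fitted and categorized.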
# DT40 TDP1 CPT = qHTS for Inhibitors of human tyrosyl-DNA phosphodiesterase 1 (TDP1): qHTS in cells in presence of CPT | hit rate 12% among 420,000 | Potency, µM (series often up to 46.2 µM), most hits filed as inhibitors | chicken DT40 Tdp1-/-;hTDP1 cells + 20 nM CPT, ATP luminescence, 48 h; note: nearly all actives have a fitted effect of over 55% in size
#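 Chicken DT40 Tdp1-/- cells stably complemented with human TDP1 were seeded at 400 cells/well in medium containing 20 nM camptothecin, exposed to pin-transferred compounds, and grown at 37 °C for at least 48 hr. Viability was read as ATP luminescence.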
# HT1080 IDH1KD tx = qHTS for induction of synthetic lethality in tumor cells producing 2HG: qHTS for the HT-1080-IDH1KD cell line; HT-1080 IDH1 knockdown viability, ATP luminescence, 48 h; Potency, µM (titrated, usually from 46.1 µM), actives largely listed as cytotoxic; hit rate 2% among 360,000
#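 HT-1080-IDH1KD cells (IDH1 knocked down), 750/well in RPMI with 5% FBS, treated with compound 48 h at 37 degrees C. Viability by CellTiter-Glo luminescence, normalised to DMSO and no-cell wells; concentration-response curves classed.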
# uPA surface inh = qHTS for Inhibitors of Cell Surface uPA Generation; cell surface uPA generation assay, qHTS; Potency, µM (doses to about 38.3 µM), actives largely listed as inhibitors; hit rate 0.31% among 330,000; AID 540303, 2011; active = well fitted inhibition curve with a large enough effect; inconclusive = small, poorly fitted or top-dose-only effect; inactive = no such curve, though single readings can be large or run the other way; tested in mouse RAW 264.7 cells; note: nearly all actives have a fitted effect of over 55% in size
# A number is an active result; - = inactive; ? = inconclusive; . = no result given; ! = a repeat was not active; [ ] = another dose, or the depositor's remark. Unless noted, calls come from the whole dose curve; as a rule, active = well fitted curve in the direction sought with a large enough effect; inconclusive = small, poorly fitted or top-dose-only effect, or another doubt; inactive = no such curve, though single readings can be large; an effect the other way counts as inactive or inconclusive.
SMILES,IL-1B inflam inh,TDP1 cell noCPT,HT1080NT lethal,DT40 TDP1 CPT,HT1080 IDH1KD tx,uPA surface inh
CC(C)c1ccc(S(=O)(=O)N2CCN(CC(O)CN3CCOCC3)CC2)cc1 (configuration not stated),-,-,-[9.24 µM],-,-,-
Cc1ccc(OCc2ccc(-c3nc(C#N)c(N4CCC(C)CC4)o3)o2)cc1,.,20.6µM,.,?,.,.
CCN(CC)c1ccc(CNc2nc3ccccc3n2CCN2CCOCC2)cc1,-76,18µM,-,?,-,-
O=C(NCc1ccc2c(c1)OCO2)c1nnc(Cc2ccc(F)cc2)o1,-,-,-,-,-,-
O=C(Nc1cc(S(=O)(=O)N2CCOCC2)ccc1N1CCOCC1)c1ccc([N+](=O)[O-])s1,?,7.3µM,-[9.24 µM],12µM,-,?
CC1CCN(Cc2c(C(=O)N3CCc4ccccc4C3)nc3ccc(Cl)cn23)CC1,-,?,-,21µM,-,-
O=C(Nc1ccc2c(c1)OCCO2)C1c2ccccc2OCC(=O)N1CCCN1CCOCC1 (configuration not stated),-,-,-,-,-,.
O=C(CCl)N(CCCNC(=O)C(F)(F)F)c1ccc([N+](=O)[O-])cc1,-100.5,6.51µM,20.6µM,2.59µM,7.31µM,-
CCOC(=O)[C@]12CCC=C1N(Cc1cccc3ccccc13)C(=O)[C@H](CC(=O)N1CCCC1)C2,-,23µM,-,18µM,-,.
COc1ccccc1NC(=O)c1sc2nc3c(cc2c1N)CCCCCC3,.,13µM,.,?,.,.
Cc1noc2ncnc(N3CCCC(C(=O)NCCC(C)C)C3)c12 (configuration not stated),.,7.3µM,.,8.2µM,.,.
CN(C)c1ccc(/C=C/c2ccnc3c(N)cccc23)cc1,.,1.41µM,.,2µM,.,.
CCOc1ccc(S(=O)(=O)N2CCN(Cc3ccco3)CC2)cc1,-,?,-,?,-,-
Cc1cc(C)nc(NS(=O)(=O)c2ccc(NC(=O)COc3ccccc3)cc2)n1,-,-,-,-,-,-
CC1(C)CC(=O)C=C(C(=O)NC2CCCc3c2cnn3-c2cc(F)cc(F)c2)O1 (configuration not stated),-,?,-,?,-,-
COc1ccc(C(CNC(=O)c2cccc(S(=O)(=O)N3CCCCC3)c2)N2CCCC2)cc1 (configuration not stated),?,-,-,-,-,-
CS(=O)(=O)c1ccc(Cl)c(NC(=O)CSc2nnc(C3CC3)n2C2CC2)c1,-,-,-,-,-,-
COc1cc(NC(=O)c2cc3nc(-c4ccccc4)cc(-c4ccccc4)n3n2)c(OC)cc1Cl,.,-,.,-,.,.
CCOc1ccc(CNC(=O)C2CCN(C(=O)c3sccc3-n3cccc3)CC2)cc1,.,-,.,-,.,.
O=S(=O)(NCCSc1ccccc1)c1ccc(F)cc1,-,18.4µM,-,?,?,-
CCOC(=O)C1CCN(S(=O)(=O)c2ccc(CC)cc2)CC1,-,?,-,21µM,-,-
COCCn1c(=O)c(-c2ccc(Cl)cc2)nc2cnc(Oc3ccccc3)nc21,.,-,.,-,.,.
Cn1c(=O)c(=O)n(C)c2cc([N+](=O)[O-])c([N+](=O)[O-])cc21,-101,18µM,?,15µM,?,-
CC(=O)Nc1ccc(S(=O)(=O)NCCC(=O)NC(C)c2cccs2)cc1 (configuration not stated),-,-,-,-,-,-
Cc1ccc(Cn2ncc3c(N4CCN(c5ccccc5C)CC4)ncnc32)cc1,?,16µM,-,23µM,-,-
SMILES,IL-1B inflam inh,TDP1 cell noCPT,HT1080NT lethal,DT40 TDP1 CPT,HT1080 IDH1KD tx,uPA surface inh
CC(C)(C)n1ncc(Oc2ccccc2[N+](=O)[O-])c(Cl)c1=O,-,23µM,-,?,-,-
CCn1c(O)c(N=Nc2ccc3ccccc3n2)c2ccccc21,?,23µM,-,?,-,-
Cc1cc(-c2ccc(S(=O)(=O)N(C)Cc3ccccc3)cc2)on1,-,-,-,-,-,-
Cc1ccc(NC(CNS(=O)(=O)c2ccc(Cl)cc2)c2ccccc2)cc1 (configuration not stated),?,23µM,?,21µM,?,-
CCN(Cc1ccccc1)S(=O)(=O)c1ccc(C(=O)N(CCCN(C)C)c2nc3cc4c(cc3s2)OCO4)cc1,-73.4,-,?,?,?,-
O=C(COC(=O)c1cc([N+](=O)[O-])ccc1NCCO)Nc1cccnc1Cl,-,?,-,-,-,-
Cc1cc(C)c2[nH]c(O)c(N=NC3=NC(=O)CS3)c2c1,-,?,-,-,-,-
CSC[C@H]1CN(Cc2cccnc2)C(=O)[C@@H]1CC(=O)Nc1ccc(Br)cc1,-,?,-,-,-,.
O=C1/C(=C/c2cccs2)N=C(c2cccs2)N1Nc1ccccc1,-70.4,-,-,-,-,-
Cc1nn2c(=O)cc(COC(=O)COc3ccccc3C)nc2s1,.,-,.,-,.,.
COc1ccc(CNC(=O)O[C@H]2C[C@@H]3C(=O)N(c4ccccc4)C(=O)[C@@H]3[C@@H]3CN(S(=O)(=O)c4ccc(C)cc4)C[C@]23O)cc1OC,-,-,-,-,-,.
O=C(c1ccc2c(c1)N(Cc1ccccc1F)C(=O)c1ccccc1S2(=O)=O)N1CCCCC1,.,16µM,.,?,.,.
O=S(=O)(c1ccccc1)c1nc(-c2ccccc2)oc1N1CCCC1,-,-,-,-,-,-
COc1ccc(CN2CCN(C(=O)c3ccc(S(=O)(=O)N4CCCCCC4)cc3)CC2)cc1F,-,20.6µM,-,20.6µM,-,-
N#C[C@H](Cc1ccc(O)cc1)c1ccc(O)cc1,.,?,.,-,.,.
CCOC(=O)CSc1nc2ccccc2c(=O)n1Cc1ccco1,-,-,-,-,-,-
